From PubChem
PrPC TRFRET: reduces human prion protein on the cell surface. inhibition, % at 13.8 µM. actives 0.43% (n = 370,000). cell surface PrPC, TR-FRET read-out. P04156; in the data active = inhibition above about 24%; also: 0% = median of the test wells and 100% = reference compound wells
PrP UTR inh: inhibition of PrP 5' UTR reporter expression; cell-based PrP 5' UTR mRNA reporter, plate reader; actives 0.35% (n = 340,000); AID 488862; inhibition, % (test concentration not listed); in the data active = inhibition above about 52%; also: 0 = median of the neutral control wells
FBA Mtb inh: inhibits M. tuberculosis FBA enzyme; purified M. tuberculosis FBA, fluorescence read-out; P9WQA3; actives 2.3% (n = 360,000); inhibition, % at 1 µM; AID 588726;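 also: 0% = vehicle and 100% = reference inhibitor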
Target sequence (P9WQA3 whole entry, looked up): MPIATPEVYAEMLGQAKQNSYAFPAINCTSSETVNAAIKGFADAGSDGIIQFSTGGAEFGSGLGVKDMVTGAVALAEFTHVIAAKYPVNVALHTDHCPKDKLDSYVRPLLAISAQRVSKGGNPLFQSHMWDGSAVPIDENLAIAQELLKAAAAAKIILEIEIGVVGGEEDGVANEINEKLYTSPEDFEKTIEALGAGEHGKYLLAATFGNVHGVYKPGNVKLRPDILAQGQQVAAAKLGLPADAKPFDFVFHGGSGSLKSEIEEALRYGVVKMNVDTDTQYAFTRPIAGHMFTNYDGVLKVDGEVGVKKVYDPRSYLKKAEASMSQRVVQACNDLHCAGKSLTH
GDH-TPI counter-1: counter-screen for M. tuberculosis FBA inhibitors: GDH-TPI coupled enzymes | GDH-TPI coupled enzyme counterscreen, NADH absorbance | inhibition, % at 4.8 µM | actives 1.2% (n = 360,000); in the data active = inhibition above about 30%;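 also: 0% = DMSO wells and 100% = wells lacking the enzyme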
Mtb hypoxia rep: Mtb hypoxia fluorescent reporter inhibition; M. tuberculosis hypoxia-regulated fluorescent reporter, fluorescence; fluorescence inhibition, % (test concentration not listed); actives 0.1% (n = 300,000); AID 1159583; in the data active = fluorescence inhibition mostly above about 23%, no sharp cut-off; inactive = mostly below about 17%
Yp Topo-I inh: blocks Yersinia pestis topoisomerase I activity; AID 504884; actives 0.064% (n = 360,000); Y. pestis Topo-I cleavage product accumulation, plate reader; activity, % at 10 µM; in the data active = activity above about 50%, passing the limit was not always enough
Mtb FBA confirm: confirmation of M. tuberculosis fructose-bisphosphate aldolase inhibitors; shares compounds with FBA Mtb inh; purified M. tuberculosis FBA, fluorescence read-out; inhibition, % at 1 µM; actives 78% (n = 5,600); AID 651616;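 also: 0% = vehicle wells and 100% = reference inhibitor wells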
GDH-TPI counter-2: inhibits GDH-TPI coupling enzymes, flagging Mtb FBA hits. actives 81% (n = 5,600). inhibition, % at 1 µM. GDH-TPI coupled enzyme counterscreen, fluorescence. AID 652141. shares compounds with FBA Mtb inh; in the data active = inhibition above about 10%
Starred values were filed as active, the others as inactive. Rows were chosen to be rich in hits. Some 3.8% of all compounds tested hit in one or more screens of this group. Rule as the data show it, unless noted: active = inhibition above about 27%; inactive = the rest.

For Cc1ccc(Cn2c(=N)c(C(=O)NC3CCCC3)cc3c(=O)n4ccccc4nc32)cc1 the results were PrP UTR inh -17, FBA Mtb inh 53*, GDH-TPI counter-1 9, Yp Topo-I inh 6, Mtb FBA confirm 99* and GDH-TPI counter-2 98*.
COc1ccc(CNC(=O)C2CCCN(S(=O)(=O)c3c(C)noc3/C=C/N(C)C)C2)cc1 (stereo unspecified) was read as PrPC TRFRET 2, PrP UTR inh -11, FBA Mtb inh -4, GDH-TPI counter-1 28, Mtb hypoxia rep 9 and Yp Topo-I inh 19.
Screening COc1ccc(C(=O)NN=C/C(Br)=C/c2ccccc2)cc1 returned Mtb hypoxia rep 3.
Screening O=C(NNC(=O)c1cc(-c2ccco2)nc2ccccc12)c1ccccc1 returned PrPC TRFRET -13, PrP UTR inh -8, FBA Mtb inh 50*, GDH-TPI counter-1 3, Mtb hypoxia rep 15, Yp Topo-I inh -7, Mtb FBA confirm 68* and GDH-TPI counter-2 61*.
For CCC(C)Sc1ccc(-c2nc3cc(C)ccn3c2NC2CCCCC2)cc1 (stereo unspecified) the results were PrPC TRFRET 12, PrP UTR inh -21, FBA Mtb inh 33*, GDH-TPI counter-1 29, Mtb hypoxia rep -6, Yp Topo-I inh 17, Mtb FBA confirm active and GDH-TPI counter-2 active.
`CCCCSc1ccc2nc(-c3ccc(C#N)cc3)cn2c1` gave PrPC TRFRET 12, PrP UTR inh -65, FBA Mtb inh 10, GDH-TPI counter-1 26, Mtb hypoxia rep 5 and Yp Topo-I inh 9.
Cc1ccc2cc(-c3noc(C4CCCCC4)n3)c(=O)[nH]c2c1 was read as PrPC TRFRET 5, PrP UTR inh -8, FBA Mtb inh 1, GDH-TPI counter-1 3, Mtb hypoxia rep 0 and Yp Topo-I inh -8.
`COc1ccc2cc(C(C)=O)c(=O)oc2c1` gave PrPC TRFRET -4, PrP UTR inh -29, FBA Mtb inh 4, GDH-TPI counter-1 11, Mtb hypoxia rep 11 and Yp Topo-I inh -1.
`Cc1nc(SCc2ccc(F)cc2)c2oc3ccccc3c2n1` gave PrPC TRFRET 3, PrP UTR inh -19, FBA Mtb inh 4, GDH-TPI counter-1 -2 and Yp Topo-I inh 3.
Screening O=C(O)COc1ccc(-c2nc(-c3ccccc3)c(-c3ccccc3)[nH]2)cc1 returned PrPC TRFRET 7, PrP UTR inh -32, FBA Mtb inh 98*, GDH-TPI counter-1 11, Mtb hypoxia rep 11, Yp Topo-I inh 7, Mtb FBA confirm 86* and GDH-TPI counter-2 73*.
Screening CC(O)C1CNC(=O)C(=O)N1CC(C)(C)C (stereo unspecified) returned Mtb hypoxia rep 20.
For OC[C@@H]1[C@@H](c2ccccc2)C(c2ccccc2)=NN1c1ccccc1 the results were PrPC TRFRET 3, PrP UTR inh -9, FBA Mtb inh 49*, GDH-TPI counter-1 3, Mtb hypoxia rep 0, Yp Topo-I inh -16, Mtb FBA confirm 120* and GDH-TPI counter-2 91*.
For CC(C)NC(=O)c1cccc(C(F)(F)F)c1 the results were PrPC TRFRET 1, PrP UTR inh -53, FBA Mtb inh 1, GDH-TPI counter-1 -11, Mtb hypoxia rep 6 and Yp Topo-I inh -2.
For COc1cccc(/C=C2\Sc3ccc(C(=O)NCc4cccnc4)cc3N(C)C2=O)c1 the results were PrPC TRFRET 3, PrP UTR inh -22, FBA Mtb inh 3, GDH-TPI counter-1 0, Mtb hypoxia rep 3 and Yp Topo-I inh 36.
For Cc1c(OCC(=O)N[C@@H](Cc2ccccc2)C(=O)O)ccc2c1oc(=O)c1ccccc12 the results were PrPC TRFRET 1, PrP UTR inh -6, FBA Mtb inh 52*, GDH-TPI counter-1 12, Yp Topo-I inh 16, Mtb FBA confirm active and GDH-TPI counter-2 active.
Screening COC(=O)[C@]1(C)N[C@H](c2ccc(-c3cccc(Cl)c3)c(OC)c2)[C@@H]2C(=O)N(C)C(=O)[C@@H]21 returned PrPC TRFRET -9, PrP UTR inh 9, FBA Mtb inh 38*, GDH-TPI counter-1 0, Yp Topo-I inh 15, Mtb FBA confirm 47* and GDH-TPI counter-2 41*.
For COc1ccc(OC)c(C=Nn2c(C)nc3ccccc3c2=O)c1 the results were Mtb hypoxia rep 4.
